11 compounds from PubChem BioAssay (NCATS) can be followed below.

Assay [1] can be described thus: qHTS Assay for Lipid Storage Modulators (AID 1519; calls by dose curve; on activity change, negative = inhibition: on the % scale 0 is the no-effect control and ±100 the full control effect). The following applies: Drosophila S3 cells, BODIPY lipid droplet/cell ratio, laser cytometry, cells loaded with oleic acid. In a few lines:
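Cells seeded at 5,000 per well were treated with compounds over a concentration series and loaded with oleic acid (400 uM, as added). Lipid droplet fluorescence (488 nm excitation, 500-530 nm channel) was read by laser-scanning cytometry and normalized to 20 uM Triacsin C.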
Background: qHTS replaces the single test concentration by a dilution series.

Assay [2] can be described thus: Cell Viability - LYMP1-002 - Assay at 24 hr (AID 993). Further: on the % scale 0 is the no-effect control and ±100 the full control effect. The following applies: LYMP1-002 lymphoblastoid cells viability; series mostly up to 92.2 µM. The method in brief:
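Acute toxicity is measured as concentration-dependent loss of cellular ATP in a human lymphoblastoid line (Coriell LYMP1-002) after 24 h treatment in complete medium. ATP is quantified by luciferase luminescence and AC50 derived by Hill modelling.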

Assay [3] concerns the target DNA repair nuclease/redox regulator APEX1 (Homo sapiens) (UniProt P27695). Nature of the assay: qHTS Validation Assay for Inhibitors of the Human Apurinic/apyrimidinic Endonuclease 1 (APE1) (AID 1705; further: potency means the concentration at half of the fitted maximal effect). Particulars: purified APE1 endonuclease activity, fluorescence, titration; series mostly up to 57.1 µM. In a few lines: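 Human APE1 was preincubated with compound for 15 min at room temperature, then 50 nM (final) THF-abasic double-stranded DNA substrate bearing 5'-TAMRA and 3'-BHQ-2 was added. Incision-driven fluorescence rise (ex 525/em 598 nm) was read kinetically.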

A short description of assay [4]: Counterscreen for APE1 Inhibitors: Fluorescent Dye Displacement Validation Assay (AID 1707).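 Further: plate controls were ThO with dsDNA and no compound for no effect and ThO without dsDNA for full effect.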 Particulars: fluorescent dye displacement from DNA; series mostly up to 57.1 µM. In a few lines:
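Loss of Thiazole Orange fluorescence marks promiscuous DNA binders. The dye (250 nM) is mixed with 50 nM abasic-site dsDNA in pH7.5 Tris buffer containing MgCl2, then compounds are added and emission is read once.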
(In general: A counterscreen serves to expose hits that act by an unwanted route or on another target.)

For assay [5], the target named is Endonuclease 4 (Escherichia coli (strain K12)) (UniProt P0A6C1). Nature of the assay: Counterscreen for APE1 Inhibitors: qHTS Validation Assay for Inhibitors of Endonuclease IV (AID 1708). Further: potency means the concentration at half of the fitted maximal effect. Particulars: E. coli endonuclease IV, DNA cleavage fluorescence. In a few lines: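 Incision of a double-stranded 50 nM TAMRA/BHQ-2 abasic substrate was followed kinetically (525/598 nm, reads every 60 s) after 15 min enzyme–compound preincubation with 2 nM EndoIV in pH 7.5 Tris buffer with MgCl2, DTT and Tween-20; concentration-response format.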

Assay [6] is described as follows: qHTS for differential inhibitors of proliferation of Plasmodium falciparum line 7G8 (AID 1815).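 Further: parasite growth measured after three days of incubation; plate controls were vehicle wells for no effect and reference inhibitor wells for full effect.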 Particulars: Plasmodium falciparum 7G8 proliferation inhibition; series mostly up to 28.7 µM.
Assay [7] can be described thus: Cell Viability - LYMP2-007 (AID 979).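 Further: cells exposed to compound for 24 h before reading; 0% = DMSO only and the negative end = 92 µM tetraoctylammonium bromide; nearly all actives have a fitted effect of over 60% in size.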 The following applies: LYMP2-007 lymphoblastoid cell viability; series mostly up to 92.2 µM. In a few lines:
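Cells are seeded at 2500 per well and rested 5 hr. Compounds are then added over a concentration series for 24 hr at 37 C. CellTiter-Glo is added for 30 min at room temperature before luminescence reading.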

A short description of assay [8]: Cell Viability - LYMP2-008 (AID 980).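 Further: cells exposed to compound for 24 h at 37 °C; on the % scale 0 is the no-effect control and ±100 the full control effect; nearly all actives have a fitted effect of over 60% in size.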 Particulars: LYMP2-008 lymphoblastoid cell viability, qHTS; series mostly up to 92.2 µM. In a few lines:
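Cells seeded at 2500/well and rested 5 hr at 37 C; compounds added over a concentration range and incubated 24 hr at 37 C; CellTiter-Glo added, 30 min at room temperature; luminescence read and AC50 fitted with Hill model.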

Assay [9] is described as follows: Cell Viability - LYMP2-010 (AID 981).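 Further: cells exposed to compound for 24 hours at 37 °C; on the % scale 0 is the no-effect control and ±100 the full control effect; nearly all actives have a fitted effect of over 55% in size.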 The following applies: LYMP2-010 lymphoblastoid cell viability, qHTS; series mostly up to 92.2 µM. In a few lines:
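Steps: seed 2500 LYMP2-010 cells per well; incubate 5 hr at 37 C; add compound; incubate 24 hr at 37 C; add CellTiter-Glo, wait 30 min at room temperature; read luminescence. Concentration-response fitted to Hill equation for AC50.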

Assay [10] can be described thus: Cell Viability - LYMP2-012 (AID 982).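 Further: cellular ATP by luciferase luminescence where a drop means cytotoxicity; cells exposed to compound for one day before reading; 0% = DMSO only and full loss = 92 µM tetraoctylammonium bromide; nearly all actives have a fitted effect of over 55% in size.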 The following applies: LYMP2-012 lymphoblastoid cell viability qHTS; series mostly up to 92.2 µM.
Assay [11] can be described thus: Cell Viability - LYMP2-014 (AID 983).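 Further: cells exposed to compound for 24 h at 37 °C; plate controls were DMSO only for no effect and 92 µM tetraoctylammonium bromide for full effect; nearly all actives have a fitted effect of over 50% in size.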 The following applies: LYMP2-014 lymphoblastoid cells, viability qHTS; series mostly up to 92.2 µM. The method in brief:
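Cells are plated at 2500/well and left 5 hr at 37 C. Compounds are added across a concentration range and incubated 24 hr at 37 C in complete medium. CellTiter-Glo is added, and luminescence is read after 30 min at room temperature.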

The nature of assay [12]: Cell Viability - LYMP2-016 (AID 984).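 Further: cells exposed to compound for 24 hours at 37 °C; on the % scale 0 is the no-effect control and ±100 the full control effect; nearly all actives have a fitted effect of over 55% in size.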 Particulars: LYMP2-016 lymphoblastoid cell viability, qHTS; series mostly up to 92.2 µM. The method in brief:
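Human lymphoblastoid cells (LYMP2-016), 2500/well in complete medium, preincubated 5 hr at 37 C, then compound-treated 24 hr at 37 C. Intracellular ATP read by CellTiter-Glo luminescence after 30 min at room temperature; AC50 from Hill-equation concentration-response fits.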

The nature of assay [13]: Cell Viability - LYMP2-018 (AID 985).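 Further: compound exposure lasted 24 hr at 37 °C; nearly all actives have a fitted effect of over 50% in size.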 Further: potency means the concentration at half of the fitted maximal effect. Particulars: LYMP2-018 lymphoblastoid cells, viability (qHTS); series mostly up to 92.2 µM. The method in brief:
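Seed 2500 lymphoblastoid cells per well, incubate 5 hr at 37 C, add compound and incubate 24 hr at 37 C, add CellTiter-Glo, wait 30 min at room temperature, then read luminescence.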

Assay [14] is described as follows: Cell Viability - LYMP2-020 (AID 986).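 Further: cells exposed to compound for 24 h at 37 °C; nearly all actives have a fitted effect of over 55% in size.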 Further: potency means the concentration at half of the fitted maximal effect. The following applies: series mostly up to 92.2 µM. In a few lines:
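Seed 2500 cells per well and incubate 5 hr at 37 C. Add compounds at a concentration series and incubate 24 hr at 37 C. Add CellTiter-Glo, wait 30 min at RT, read luminescence, and fit a Hill curve for AC50.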

Assay [15] can be described thus: Cell Viability - LYMP2-022 (AID 987). Particulars: LYMP2-022 lymphoblastoid cell viability; series mostly up to 92.2 µM. The method in brief:
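Cells were seeded at 2500 per well, rested 5 hr at 37 C, and treated with titrated compounds for 24 hr at 37 C. Cellular ATP was then quantified by luciferase luminescence, and AC50 values were derived from Hill-modelled concentration-response curves.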

Assay [16] can be described thus: Cell Viability - LYMP2-024 (AID 988). Further: nearly all actives have a fitted effect of over 60% in size. Further: potency means the concentration at half of the fitted maximal effect. Particulars: LYMP2-024 lymphoblastoid cell viability; series mostly up to 92.2 µM. The method in brief:
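qHTS cytotoxicity, human lymphoblastoid line, complete medium; 24 h cpd treatment, 37 C; CellTiter-Glo ATP luminescence readout; tetraoctylammonium bromide positive control; AC50 via Hill fit.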

Assay [17] can be described thus: Cell Viability - LYMP2-026 (AID 989).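 Further: cells exposed to compound for 24 h at 37 °C; on the % scale 0 is the no-effect control and ±100 the full control effect; nearly all actives have a fitted effect of over 50% in size.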 Particulars: LYMP2-026 lymphoblastoid cell viability, qHTS; series mostly up to 92.2 µM. In a few lines:
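Cells are seeded at 2500 per well and held 5 hr at 37 C. Compounds are added in concentration series for 24 hr, then CellTiter-Glo reagent is applied and luminescence read.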

A short description of assay [18]: Cell Viability - LYMP1-002 - Assay at 40 hr (AID 994). Further: nearly all actives have a fitted effect of over 60% in size. Further: potency means the concentration at half of the fitted maximal effect. The following applies: LYMP1-002 lymphoblastoid cell viability; series mostly up to 92.2 µM. In a few lines: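 Cells are plated at 2500 per well and rested 5 hr at 37 C. Compounds are added and incubated 40 hr at 37 C. CellTiter-Glo reagent is added for 30 min at room temperature before luminescence is read.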

Setting [19] is: measured here: cell count channel max response.
[20] abbreviates: measured here: lipid channel max response.

Values joined by “and” are separate entries in the source; they are usually repeats but may differ in a detail not shown here. Equal values may be shown once. Records with an inconclusive call do not appear. Active and inactive are the calls of the source. Unless noted, the call rests on the fitted dose curve; in most records, active means well fitted curve in the direction sought with a large enough effect; inconclusive means small, poorly fitted or top-dose-only effect, or another doubt; inactive means no such curve, though single readings can be large; an effect the other way counts as inactive or inconclusive.

Chain of DNA repair nuclease/redox regulator APEX1 (Homo sapiens) (P27695 whole entry, looked up): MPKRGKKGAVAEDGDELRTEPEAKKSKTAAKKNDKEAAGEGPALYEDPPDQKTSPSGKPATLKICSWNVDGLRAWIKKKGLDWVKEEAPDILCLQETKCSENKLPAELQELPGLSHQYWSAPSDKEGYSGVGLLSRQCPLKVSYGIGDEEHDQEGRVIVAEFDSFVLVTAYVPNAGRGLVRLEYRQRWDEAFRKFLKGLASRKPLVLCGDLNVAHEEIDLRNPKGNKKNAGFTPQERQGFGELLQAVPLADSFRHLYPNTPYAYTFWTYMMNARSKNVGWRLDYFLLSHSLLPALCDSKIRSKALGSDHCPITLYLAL

Regarding `O=C1C(O)=C(O)C(=O)C(O)=C1O`, the activity change, negative = inhibition in assay [1] (at 25.7 µM (top of the series)) is -0.531% (inactive); in assay [1] (at 57.5 µM (top of the series)) it was 9.14% (inactive). Also, the max response was -3.62% and 13.5% in assay [1] (setting [19]); -3.42% and 27.1% in assay [1] (setting [20]).

Regarding `Oc1ccc(Cl)cc1Cc1cc(Cl)ccc1O`, the outcome in assay [2] was inactive.

Turning to `CC(=O)OCC1=C(C(=O)O)N2C(=O)[C@@H](NC(=O)CSc3ccncc3)[C@H]2SC1`, the Potency in assay [3] was 8.91 µM (active); in assay [5], 15.8 µM (active). Further, the compound was classed as inactive in assay [4] and in [6].

For `NC(=O)c1ccccc1O`, the result in assay [7], in assay [8], in assay [9], in assay [10], in [11] and in assay [12] was inactive. Also, the call in [15], in assay [17] and in assay [2] was inactive. Further, the Potency result in assay [13], in [14], in [16] and in [18] was “inactive” throughout. Also, the activity change, negative = inhibition in [1] (at 57.5 µM (top of the series)) was 8.72% (inactive). The max response in assay [1] (setting [19]) worked out at 13.3%; in [1] (setting [20]), 29.8%.

Consider `Oc1c(Cl)cc(Cl)c(Cl)c1Cc1c(O)c(Cl)cc(Cl)c1Cl`, for which the Potency was 25.1 µM (active) in assay [13], 15.8 µM (active) in assay [14], 39.8 µM (active) in assay [16] and 31.6 µM (active) in assay [18]. Also, in [1] (at 57.5 µM (top of the series)), the activity change, negative = inhibition was 7.05% (inactive). The max response in assay [1] (setting [19]) is 18%; in assay [1] (setting [20]), 27%.

In the case of `O=C(O)c1ccc(S(=O)(=O)N(Cl)Cl)cc1`, the compound was called inactive in assay [7], in [8], in assay [9], in assay [10], in assay [11] and in assay [12]. The result in assay [15], in assay [17] and in assay [2] was inactive. The Potency entry in [13], in assay [14], in assay [16] and in assay [18] was “inactive” throughout. In addition, the activity change, negative = inhibition in assay [1] (at 57.5 µM (top of the series)) was 9.84% (inactive). In addition, the max response was 17.1% in assay [1] (setting [19]) and 34.6% in assay [1] (setting [20]).

In the case of `CCOc1ccccc1C(N)=O`, the outcome in assay [7], in assay [8], in [9], in assay [10], in [11] and in assay [12] was inactive. Besides, the outcome in assay [15], in assay [17] and in assay [2] was inactive. Besides, the Potency result in [13], in assay [14], in assay [16] and in assay [18] was “inactive” each time.

For `NS(=O)(=O)c1cc(C(=O)O)cc(N2CCCC2)c1Oc1ccccc1`, the activity change, negative = inhibition in assay [1] (at 25.7 µM (top of the series)) is -4.05% (inactive). Besides, the max response in [1] (setting [19]) is -4.21%; in assay [1] (setting [20]), -6.59%.

Regarding `C=C[C@H]1CN2CC[C@H]1C[C@@H]2[C@@H](O)c1ccnc2ccc(OC)cc12`, the result in [7], in assay [8], in assay [9], in [10], in assay [11] and in assay [12] was inactive. In addition, the call in assay [15], in assay [17] and in [2] was inactive. For the same compound, the Potency result in assay [14], in [16] and in [18] was “inactive” throughout.

Regarding `CCN(CC)CCNC(=O)COc1ccc(OC)cc1`, the activity change, negative = inhibition is -2.56% (inactive) in assay [1] (at 25.7 µM (top of the series)) and 3.31% (inactive) in assay [1] (at 57.5 µM (top of the series)). The max response in assay [1] (setting [19]) is 7.9% and 27.2%; in assay [1] (setting [20]) it was 4.41% and 33.1%.

With `COc1ccc(C(Cl)=C(c2ccc(OC)cc2)c2ccc(OC)cc2)cc1`, the outcome in assay [7], in assay [8], in [9], in [10], in [11] and in assay [12] was inactive. For the same compound, the result in assay [15] and in assay [2] was inactive. In addition, the Potency result in assay [13], in assay [14], in assay [16] and in assay [18] was “inactive” each time. Also, the activity change, negative = inhibition in [1] (at 25.7 µM (top of the series)) is 1.46% (inactive). Further, the max response in assay [1] (setting [19]) was -13.4%; in [1] (setting [20]) it was -12.3%.
